Source: PubChem (several laboratories)
In the library only some 27% were active in any assay of this set; here they are far more common.
CYP2C9 act: increases human cytochrome P450 2C9 activity; recombinant CYP2C9, luciferin-H conversion, luminescence; hits give high values; factor 1 = untreated enzyme, 0 = blocked; AID 1024; P11712; actives 1.4% (n = 96,000); activation factor at 5 µM;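 active means activation factor of 2 or more for CYP2C9 at a 5 µM dose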
CYP2C19 activ: increases human CYP2C19 enzyme activity | P33261 | recombinant CYP2C19, luciferin-H EGE luminescence; hits give high values; 0 = fully inhibited enzyme, 1 = untreated enzyme | activation factor at 5 µM | 96,000 tested, under 10 active;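 active means activation factor of at least 2 at 5 µM in the primary screen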
CYP2C19 inhib: human CYP2C19 inhibition. AID 778. CYP2C19 Supersomes, luciferin-H EGE luminescence, 30 min. P33261. actives 21% (n = 96,000). inhibition, % at 5 µM;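 active means CYP2C19 inhibition above a set limit at 5 µM in the primary screen, cut at about 50% in these data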
PTK2B oligo ant: blocks oligomerization of human Pyk2 in cells; AID 1347419; z-score (the deposit names both 25 µM and 10 µM); Q14289; actives 0.83% (n = 99,000); Q293 cells, Pyk2 FERM NanoBiT luminescence; hits give low values;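 active means Z-score of -3 or lower, scaled per plate to the spread of control and sample wells; inactive means z-score above -3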;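 further: negative z-score means lost luminescence so less FERM oligomerization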
Cav32 inh: blocks human Cav3.2 T-type calcium channel. Cav3.2-expressing cells, Fluo-4 calcium fluorescence FDSS; hits give low values. actives 4% (n = 100,000). O95180. B-score at 10 µM;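 active means single-dose well whose peak fluorescence ratio is a statistical outlier from its plate by either plate-standardised score or position-corrected B-score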
CYP2C9 inhib: blocks human cytochrome P450 2C9. P11712. actives 20% (n = 96,000). inhibition, % at 5 µM. CYP2C9 Supersomes, luciferin-H conversion, luminescence. AID 777;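 active means blocking of liver enzyme CYP2C9 beyond about 50% at 5 µM, limit read from the data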
Hits are given with their value; i = inactive; nt = not tested or not shown.

SMILES | CYP2C9 act | CYP2C19 activ | CYP2C19 inhib | PTK2B oligo ant | Cav32 inh | CYP2C9 inhib
Cc1ccc(OCCCn2c(CO)nc3ccccc32)cc1 | i | i | 95.2 | i | i | 53.3
O=C(COc1ccc(-c2nnco2)cc1)N1CCN(S(=O)(=O)c2ccccc2)CC1 | i | i | 84 | i | i | 67
CCCc1nnc(NC(=O)Cn2c(=O)oc3cc(Br)ccc32)s1 | i | i | i | i | i | 68
CCOC(=O)CSC1=C(C#N)C(c2ccc(F)cc2)C(C(C)=O)=C(C)N1 (stereo not drawn) | i | i | i | i | i | 51
COc1ccc(CNc2nc(-c3cccnc3)nn2C(=O)c2cccs2)cc1 | nt | nt | nt | i | nt | nt
COc1ccccc1CNn1c(-c2cccc(C)c2)nc2ccccc2c1=O | i | i | 97 | i | i | 86
Cc1cccc(NC(=S)NC(NC(=O)OCc2ccccc2)C(Cl)(Cl)Cl)c1 (stereo not drawn) | i | i | 77 | i | i | 76
c1ccc2c(c1)nc(-c1ccncc1)n1nnnc21 | nt | nt | nt | i | i | nt
Cc1cccc(N(C(=O)CCC(=O)Nc2cc(C)on2)C(C(=O)NC2CCCC2)c2ccncc2)c1 (stereo not drawn) | i | i | 81.0 | i | i | 83.8
CCN1CCN(C(c2ccc(OC)cc2)C(O)C(=O)c2c[nH]c3ccccc23)CC1 (stereo not drawn) | i | i | i | i | i | i
CCSC1=C(C#N)C(c2cccc(Br)c2)CC(=O)N1 (stereo not drawn) | i | i | i | i | i | i
CC(=O)OC(C(=O)NC1CCCCC1)c1ccc(C#N)cc1 (stereo not drawn) | i | i | i | i | i | i
CCOC(=O)C(NC(=O)CC)C(O)c1cccc([N+](=O)[O-])c1 (stereo not drawn) | i | i | i | i | i | i
O=C(c1ccccc1C(F)(F)F)N1CCN(S(=O)(=O)c2ccccc2)CC1 | i | i | 87 | i | i | i
Brc1c(OCCOCCn2cncn2)ccc2ccccc12 | i | i | 99 | i | i | 95
CCOC(=O)c1ccccc1NC(=O)CSc1nnnn1C | nt | nt | nt | i | i | nt
Cn1c(C(=O)N2CCCC2)cc2c(=O)n(C)c3ccccc3c21 | i | i | i | nt | i | i
Cn1c(=O)[nH]c(=O)c2c1nc(N1CCN(Cc3ccccc3)CC1)n2CCSc1ncccn1 | i | i | 75.4 | nt | i | i
CCOC(=O)c1ccc(NC(=O)CCC2COc3ccccc3O2)cc1 (stereo not drawn) | i | i | i | i | i | 69
CCOC(=O)/C=C1\SCC(=O)N1CCOc1cccc(Br)c1 | i | i | 82 | i | -4.3 | 80
CN(C)/C=C1\N=C(c2cccs2)OC1=O | i | i | i | i | i | i
O=C(Oc1ccc(Cl)c2cccnc12)c1ccco1 | i | i | 53.4 | i | i | i
CCn1c(-c2ccc(F)cc2)n[nH]c1=S | i | i | i | i | i | i
O=C(c1ccc2c(c1)OCO2)N(CC1CCCO1)C1(C(=O)NC2CCCC2)CCCCC1 (stereo not drawn) | i | i | 50.6 | i | i | 54.7
CN(C)S(=O)(=O)c1ccc(Cl)c(C(=O)NCc2ccco2)c1 | i | i | i | i | i | i
SMILES | CYP2C9 act | CYP2C19 activ | CYP2C19 inhib | PTK2B oligo ant | Cav32 inh | CYP2C9 inhib
CC(=O)c1ccc(N(C)C)c2c(N(C)C)cccc12 | i | i | i | i | i | i
Cc1ccc(S(=O)(=O)CCC(=O)Nc2ccc3c(c2)OCO3)cc1 | i | i | i | i | i | 94
N#Cc1ccccc1OCC(=O)Nc1c(C(=O)C2CC2)oc2ccccc12 | i | i | i | i | i | i
CCCCN=C(Nc1ccc(Cl)cc1)c1cccnc1 | i | i | 67.0 | i | i | i
CCC(C)OC(=O)C1=C(C)NC(=O)CC1c1ccccc1OC (stereo not drawn) | i | i | i | i | i | i
Clc1ccc(CSc2nnc(-c3ccccn3)n2Cc2ccco2)c(Cl)c1 | i | i | i | i | i | i
COCCn1c(=NC(=O)c2ccc3c(c2)OCO3)c(C#N)cc2c(=O)n3cccc(C)c3nc21 | i | i | i | nt | i | i
CC(C)CCSc1nc(N)c(C#N)cc1C#N | i | i | i | i | i | i
Cc1ccc(C(C(=O)NC2CCCC2)N2CCCCC2)cc1 (stereo not drawn) | i | i | i | nt | i | i
Clc1ccc(Nc2nc(-c3ccncc3)cs2)cc1 | nt | nt | nt | i | i | nt
CCOC(=O)c1ccc(NC(=O)Nc2ccc3c4c(cccc24)C(=O)N3CC)cc1 | i | i | i | i | i | i
O=C(CCSCCc1ccccn1)Nc1ccc(Cl)cn1 | i | i | i | i | i | i
CCC(CC)C(=O)Nc1ccccc1NC(C)=O | i | i | i | i | i | i
CC(=O)Nc1cccc(NC(=O)CSc2nnnn2Cc2ccccc2)c1 | i | i | i | i | i | i
O=C(Nc1nc(-c2ccccc2)cs1)C1CCCN(S(=O)(=O)c2ccccc2)C1 (stereo not drawn) | i | i | i | i | i | 69.2
CCOC(=O)c1cn(CC(=O)Nc2ccc(C)cc2)nn1 | i | i | i | i | i | i
COc1ccc(C(C)=O)cc1COC(=O)Cc1n[nH]c(=O)c2ccccc12 | i | i | i | i | i | i
COc1cc(C2NC(=O)NC(C)=C2C(=O)OC2CCCC(C)C2)ccc1O (stereo not drawn) | i | i | i | i | i | i
COc1ccc(CCn2c(SCC(=O)Nc3cc(C)on3)nc3ccccc3c2=O)cc1OC | i | i | 64 | i | nt | 51
CC(C)N(C(=O)c1ccccc1-c1ccccc1)C(C)C | i | i | i | i | -4.6 | i
Cc1ccc(N2CN=c3s/c(=C\c4ccccn4)c(=O)n3C2)cc1 | i | i | i | i | i | i
COc1ccc(/C=C2/SC(=O)N(CC(=O)Nc3cc(C)on3)C2=O)cc1OC | nt | nt | nt | i | nt | nt
COC(=O)C(NC(=O)c1ccccc1)(Nc1cc(C)cc(C)n1)C(F)(F)F (stereo not drawn) | nt | nt | nt | i | -4.2 | nt
COc1cc2c(cc1OC)CN(C(=O)CCCOc1ccc(Cl)cc1Cl)CC2 | i | i | i | i | i | 57
Cc1n[nH]c(C)c1S(=O)(=O)N1CCOCC1 | i | i | i | i | i | i
O=C1C2C(c3ccccc3)C=CC(c3ccccc3)C2C(=O)N1C1CCCCC1 (stereo not drawn) | i | i | i | i | nt | 80
CCCC(=O)NC(C)c1nc2ccccc2n1C (stereo not drawn) | i | i | i | nt | i | i
CC(C)(C)n1nnnc1C(c1cccs1)N(Cc1ccccc1)Cc1cccnc1 (stereo not drawn) | i | i | i | -4.18 | -4.57 | i
COC(=O)CCN(C(=O)c1ccc2c(c1)OCO2)c1ccccn1 | i | i | 94 | i | i | i
Cc1nn(Cc2ccccc2Cl)c(C)c1NC(=O)c1noc2c1CCCCC2 | i | i | i | i | i | 53.8
